Experimental data reported in PubChem BioAssay AID1259240 (Keith Lab, Institute of Cancer Science, University of …, 2017).
Unmarked numbers belong to inactive results. Calls of active or inactive are those of the source. No stated cut-off is given here; in the data, active means fold change mostly below about -2 (no sharp cut-off); inactive means mostly above about -1.8.

assay: TERT promoter activity modulators, primary screen, cell-based, luciferase reporter, human (AID 1259240); conditions: A2780 TERT promoter luciferase reporter, 16 h; at 20 µM, fold versus average of vehicle-only wells

Row | Compound | fold change | outcome
1 | Cc1cc(C)c2c(=O)n(CC(=O)NCCC3=CCCCC3)sc2n1 | 1.18 | –
2 | O=C(CN1C(=O)c2ccccc2C1=O)Nc1nccs1 | -1.42 | –
3 | CC(C)Cc1nnc(NC(=O)CSc2ncn[nH]2)s1 | -1.25 | –
4 | OCCOCCn1c(-c2ccccc2)nc(=S)c2c1CCCC2 | -1.03 | –
5 | CC(C)CNC(=O)CCN1C(=O)c2ccccc2S1(=O)=O | -2.25 (active) | –
6 | CCN1CCN(C(=O)CN2C(=O)COc3ccc(S(=O)(=O)N4CCC(C)CC4)cc32)CC1 | 1.16 | –
7 | CCOC(=O)N1CCC(Nc2c(N3CC(C)CC(C)C3)c(=O)c2=O)CC1 (stereo not given) | 1.09 | –
8 | CN(Cc1ccco1)C(=O)c1ccc(CNc2c(N3CCCCC3)c(=O)c2=O)cc1 | -1.11 | –
9 | CCOC(=O)C(C)Sc1nnc(-c2c[nH]c3ccccc23)n1CC (stereo not given) | – | inactive
10 | O=C(O)CN1C(=O)/C(=C/c2ccc(SCc3ccco3)o2)SC1=S | -1.49 | –
11 | Cc1ccn2c(NC(=O)C(C)C)c(-c3ccc(F)cc3)nc2c1 | -1.4 | –
12 | O=C(CC(=O)Nc1ccccn1)Nc1ccc2nc3n(c(=O)c2c1)CCCCC3 | -1.11 | –
13 | CC1(C)CC(=O)c2sc(NC(=O)c3ccccc3)nc2C1 | -1.97 | –
14 | CN(C)C(=O)c1ccc2c(c1)n(C)c(=O)n2C | 1.05 | –
15 | CCCCN(CC)S(=O)(=O)c1ccc2c(c1)n(C)c(=O)c(=O)n2C | 1.13 | –
16 | CC(C)OCCCNC(=O)c1ccc(NC2=NC3CS(=O)(=O)CC3S2)cc1 (stereo not given) | 1.22 | –
17 | COc1ccc(NC(=O)CN2N=NC3C(=O)N(c4ccc(Cl)cc4)C(=O)C32)c(OC)c1 (stereo not given) | -1.12 | –
18 | Cc1cc2c(cc1C)NC(c1nc3ccccc3[nH]1)C1=C(CC(C)(C)CC1=O)N2 (stereo not given) | -1.29 | –
19 | COc1cccc(/C=c2\sc3nc(=O)c(Cc4ccc(Cl)cc4)nn3c2=O)c1OC | -1.08 | –
20 | Cc1cc(C)c2c(=O)n(CC(=O)N3CCCC3)sc2n1 | 1.19 | –
21 | Cc1ccc(-c2nc3cnccn3c2Nc2ccccc2C)o1 | -1.64 | –
22 | O=c1/c(=C/c2ccco2)sc2nc(-c3ccccc3Br)nn12 | 1.48 | –
23 | CCN(CC)CCNc1nc2c(c(=O)[nH]c(=O)n2C)n1CCCc1ccccc1 | -2.06 (active) | –
24 | C=CCNC(=O)CSc1nc(-c2cccs2)cc(C(F)(F)F)n1 | -1.55 | –
25 | Cc1nc(SCC(=O)Nc2ccc([N+](=O)[O-])cc2)c2c(=O)n(C)c(=O)n(C)c2n1 | -1.11 | –
